The panel holds about 79,000 compounds, 15% with a hit somewhere; the sample as a whole holds those more often. A number with no mark means an inactive call. Active and inactive are the calls of the source. Rule as the data show it: active = growth inhibition above about 70%; inactive = the rest. Where a SMILES comes first, the peptide text is derived from it. The star is where a group is joined. ONp = O=[N+]([O-])c1ccc(O*)cc1; Cbz = O=C(OCc1ccccc1)*; OBn = c1ccc(CO*)cc1
Key:
[1] = NCI Yeast Anticancer Drug Screen. Data for the rad50 strain (AID 155);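 also: 0% = growth of vehicle-only cultures of the same strain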; conditions: S. cerevisiae rad50 strain growth inhibition; at 50.0 µM; hits give high values
Procedure, shortened: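 Yeast carrying a defined DNA repair defect were exposed to test compounds, and growth was compared with vehicle-treated controls to give percent inhibition.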

[2] = NCI Yeast Anticancer Drug Screen. Data for the mec2-1 strain (AID 157); conditions: S. cerevisiae mec2-1 strain, at 50.0 µM, hits give high values
Procedure, shortened: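 Each compound was tested on mec2-1 yeast, a strain altered in DNA damage repair or cell cycle control. Growth inhibition is reported relative to vehicle.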

[3] = NCI Yeast Anticancer Drug Screen. Data for the sgs1 mgt1 strain (AID 161);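 also: 0% = growth of cultures given vehicle only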; conditions: S. cerevisiae sgs1 mgt1 strain, at 50.0 µM, hits give high values
Procedure, shortened: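 Mutant yeast exposed to compound; growth scored against vehicle-only wells.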

[4] = NCI Yeast Anticancer Drug Screen. Data for the cln2 rad14 strain (AID 165);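 also: 0% = growth equal to vehicle treated cultures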; conditions: S. cerevisiae cln2 rad14 strain, at 50.0 µM, hits give high values
Procedure, shortened: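 Test compounds were added to cln2 rad14 yeast cultures; inhibition of growth was then determined by comparison with vehicle treatment.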

[5] = NCI Yeast Anticancer Drug Screen. Data for the bub3 strain (AID 167); conditions: S. cerevisiae bub3 mutant strain, at 50.0 µM, hits give high values
Procedure, shortened: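 Compounds were applied to a genetically altered yeast strain carrying a cell-cycle control defect. Growth inhibition was scored against vehicle-treated controls.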

[6] = NCI Yeast Anticancer Drug Screen. Data for the mlh1 rad18 strain (AID 175); conditions: S. cerevisiae mlh1 rad18 strain growth inhibition; at 50.0 µM; hits give high values
Procedure, shortened: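 Inhibition values reflect reduced growth of mutant yeast versus vehicle-treated controls following compound exposure; the mutations affect DNA damage repair.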

SMILES	growth inhibition [1]	growth inhibition [2]	growth inhibition [3]	growth inhibition [4]	growth inhibition [5]	growth inhibition [6]
O=C(O)Cc1ccccc1C(=O)O	12.9%	2.3%	7.7%	13.8%	-19%	-5%
O=C(Cn1c2c(c3ccccc31)CCCC2)N1CCOCC1	-19.3%	-29.4%	-14.1%	5.15%	-23.8%	-19.6%
COC1=CC(=O)C(C2OC(=O)C(Cl)=C2Cl)=CC1=O (stereo not drawn)	8.1%	7.3%	-2.45%	-11.4%	16.6%	13.2%
Cc1cc(C)c(N)c(C(=O)O)c1	-46.5%	-34.6%	-39.8%	-16.1%	-47%	-15.9%
O=C(Cn1ccnc1[N+](=O)[O-])c1ccc(F)cc1	62.8%	-13.9%	33.9%	4.6%	-9.9%	13.3%
CCCCCCCCCCCCCCCCOc1ccc(-c2cc(=O)n(C)n2C)cc1OC	-14.1%	-27.2%	-9.3%	-0.15%	-8.55%	-16.2%
CCC/C(Cl)=N\OC(=O)Nc1ccc(OC(F)(F)F)cc1	24%	24.8%	91% (active)	20.1%	28.8%	58.6%
Cc1cc(SCC(=O)c2ccccc2)nc2ccccc12	-6.75%	-24.1%	-8.85%	-2.25%	-53.1%	-2.7%
CSC(=S)n1nc(-c2ccccc2)c(N=Nc2cccc(Cl)c2Cl)c1-c1ccccc1	90.2% (active)	95.5% (active)	94% (active)	94.5% (active)	93% (active)	95.2% (active)
C[Si](C)(C)c1ccc(C(=O)O)cc1	7.3%	12.6%	-3.35%	3.2%	-18.3%	10.2%
COc1ccc(-c2nnc3n(C)c4ccccc4n3c2=O)cc1	3.25%	8.55%	16.4%	26.5%	23.4%	-23.2%
COc1cc(Cn2c(=S)ss/c2=N\C(=S)N(C)C)cc(OC)c1OC	1.7%	4.45%	-0.4%	6.45%	-2.25%	-12%
C[N+](C)(C)c1cc[c]([Sn]([c]2ccc([N+](C)(C)C)cc2)([c]2ccc([N+](C)(C)C)cc2)[c]2ccc([N+](C)(C)C)cc2)cc1	16.4%	-5.75%	20.2%	6.65%	-0.15%	11.3%
CCC(=O)Nc1nc2c(ncn2C2OC(COC(=O)CC)C(OC(=O)CC)C2OC(=O)CC)c(=O)[nH]1 (stereo not drawn)	-11.6%	5.2%	18.5%	6.25%	6.8%	-7.3%
CC1CNC(=O)C(=O)N1 (stereo not drawn)	-14.7%	-1.8%	1.75%	-13.4%	-10.9%	-8.05%
Cc1c(S)cnc2ccccc12	-0.55%	-6.25%	1.7%	-66.6%	-14.8%	2.85%
Cc1nc2c(=O)[nH]c(N)nc2[nH]c1=O	-10%	-4%	-6.15%	-30.4%	-13.8%	2.3%
O=[N+]([O-])c1ccc(/C=C/[P+](c2ccccc2)(c2ccccc2)c2ccccc2)o1	94.2% (active)	97.5% (active)	89.5% (active)	83.5% (active)	95.8% (active)	93.7% (active)
Cc1ccccc1C(c1ccccc1C)C(CC(=O)O)CC(=O)O	11.7%	14.2%	10.6%	-102%	5.05%	-2.6%
NC(=O)NN/C=C(/C=Nc1ccccc1)[N+](=O)[O-]	17.4%	7.35%	1.2%	5.35%	6.55%	0.95%
CCOC(=O)C1=[N+]([O-])OC2=C(O)CCCC21 (stereo not drawn)	5.7%	2.25%	9.05%	-8.85%	2.4%	-19.3%
CC(C)CC(NC(=O)CN)C(=O)O (stereo not drawn)	-1.85%	2.4%	-1.1%	-7.2%	-6%	-0.85%

SMILES	growth inhibition [1]	growth inhibition [2]	growth inhibition [3]	growth inhibition [4]	growth inhibition [5]	growth inhibition [6]
Oc1c(O)c(Cc2ccccc2)c(Cc2ccccc2)c(Cc2ccccc2)c1Cc1ccccc1	40.7%	-19.8%	23.3%	-44.2%	-7.15%	12.8%
Cc1cccnc1NCc1ccccn1	3.1%	-0.9%	15.1%	4.35%	1.75%	3.35%
Nc1ccc(CP(=O)(O)O)cc1	-8.4%	14.8%	-3.65%	-8.1%	16.1%	24.9%
C=C(NC(C)=O)C(=O)O	-4.65%	-7.4%	-11%	4.5%	10.9%	4.15%
Cc1ccc(C2SC(N)=Nc3c2c(C)nn3C(=O)c2ccccc2O)cc1 (stereo not drawn)	8.65%	16.4%	34.9%	5.65%	10.2%	12.7%
O=C(Nc1cccc2ccccc12)Oc1ccc(Br)cc1Br	84.1% (active)	71.2% (active)	93.3% (active)	30.2%	54.1%	92.7% (active)
CC(=O)ON=C(C1CC1)C1CC1	-6%	3.5%	-6.4%	4.3%	-13%	-3.3%
C=CCCCCCCCCCCCCCCCCCC	-3.55%	-3.8%	2.8%	5.9%	-5.3%	6.2%
CC(C)CCCC(C)C1CCC2C3CC=C4CC(OC(=O)C56C=CC(=O)C5C5C=CC6CC5)CCC4(C)C3CCC12C (stereo not drawn)	11.4%	21.6%	-1.2%	2.25%	1.65%	20.9%
O=C(C[n+]1cc(Br)cc(Br)c1)c1ccc(Cl)cc1	-9.6%	-15.8%	-13%	-13.8%	-30.1%	-7.9%
CCCCOC(=O)C1CSSCC(NC(C)=O)C(=O)N1 (stereo not drawn)	-2.05%	-7.35%	1.5%	-16.5%	-7.2%	-6.95%
O=C(CNC(=O)C(CCC(=O)OCc1ccccc1)NC(=O)OCc1ccccc1)NCC(=O)NC(CO)C(=O)NCC(=O)Oc1ccc([N+](=O)[O-])cc1 (stereo not drawn) (Cbz-E(OBn)GGSG-ONp; configuration not given here)	3.75%	8.05%	21.4%	-7.85%	1.65%	20.4%
N#C/C=C\c1ccc(F)cc1	27.1%	9.7%	17.1%	3.35%	10.8%	12.2%
O=C(CSc1nc(-c2ccccc2)c(-c2ccccc2)[nH]1)NNC(=S)Nc1ccccc1	6.45%	0.5%	-7.15%	-26.3%	54.5%	3%
O=C(OC1C#CCSCC#C/C=C\1)c1cnc2ccccc2n1 (stereo not drawn)	-34%	-13.4%	-24.3%	-11.2%	-2.55%	-23%
CC(NC(=O)Nc1ccccc1Cl)c1ccccc1 (stereo not drawn)	-2.05%	17.6%	1.5%	-10.8%	34%	11.1%
c1ccc(C2=NOC3C4CCC(C4)C23)cc1 (stereo not drawn)	-37.6%	-20.4%	-28.4%	-21%	-8.85%	-20.1%
CC(=O)c1ccccc1	1.4%	-12.9%	-16.1%	-5.7%	-18.2%	-23.8%
NCC1OC(n2cnc3c(N)ncnc32)CC1O (stereo not drawn)	-16.1%	-2.75%	-17.8%	0.65%	-28.6%	-7.85%
Cc1cc(O)c([N+](=O)[O-])cc1C	-8.05%	-1.85%	-15.2%	-1.75%	3.75%	-3.55%
O=C1CN(C=C(C(=O)c2ccccc2)C(=O)c2ccccc2)C(=S)N1	-61.5%	-31.7%	-19.2%	-39%	-8.2%	-30.4%

— PubChem BioAssay (NCI)
